The entries come from a sample that favours hits as a whole.
NOMO-1 viab: STK33 inhibitor candidate reducing NOMO-1 cell viability; actives 7.5% (n = 37,000); NOMO-1 AML viability, CellTiter-Glo luminescence, 72 h; inhibition, % (concentration not given with the values); in the data active = inhibition above about 80%
STK33 kin inh: inhibitors of human STK33 kinase; Q9BYT3; ADP-Glo luminescence, MBP substrate; inhibition, % at 12.5 µM; actives 0.44% (n = 27,000); in the data active = inhibition above about 20%
Target sequence (Q9BYT3 whole entry, looked up): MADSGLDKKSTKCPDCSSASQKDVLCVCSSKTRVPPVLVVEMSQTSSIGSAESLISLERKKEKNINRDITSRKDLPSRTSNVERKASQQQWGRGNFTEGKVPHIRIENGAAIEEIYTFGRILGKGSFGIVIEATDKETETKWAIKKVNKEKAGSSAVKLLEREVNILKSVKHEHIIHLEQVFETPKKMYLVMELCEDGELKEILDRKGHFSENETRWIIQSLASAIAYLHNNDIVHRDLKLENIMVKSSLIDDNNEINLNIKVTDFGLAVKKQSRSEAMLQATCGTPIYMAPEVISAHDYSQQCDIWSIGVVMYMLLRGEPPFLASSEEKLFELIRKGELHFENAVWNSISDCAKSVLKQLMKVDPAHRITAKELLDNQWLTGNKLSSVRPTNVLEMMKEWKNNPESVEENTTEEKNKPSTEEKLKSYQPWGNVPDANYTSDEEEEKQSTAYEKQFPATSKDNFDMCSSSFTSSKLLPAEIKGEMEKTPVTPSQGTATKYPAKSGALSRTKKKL
PD-1 reversal: reversal of PD-1 mediated T-cell inhibition; activation, % (test concentration not listed); 29,000 tested, under 10 active; AID 2316; primary human CD4 T cells, PD-L1 beads, CellTiter-Glo 96 h; call rule not given here;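 note: 0% = median vehicle wells and 100% = positive control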
Numbers without * were called inactive; ? = inconclusive; · = no result shown.

SMILES | NOMO-1 viab | STK33 kin inh | PD-1 reversal
C[C@@H]1CN([C@@H](C)CO)C(=O)c2cc(NC(=O)Cc3cn(C)c4ccccc34)ccc2O[C@H]1CN(C)Cc1ccc(Cl)c(Cl)c1 | 97* | 4 | -2
C[C@H](CO)N1C[C@H](C)[C@H](CN(C)Cc2ccncc2)Oc2ccc(NC(=O)Nc3ccc(C(F)(F)F)cc3)cc2C1=O | 86* | · | 0
CC(NS(=O)(=O)c1ccc(F)cc1)C(=O)Nc1ccc(C(N)=O)cc1 (stereo unspecified) | 13 | 3 | 1
COc1ccc(S(=O)(=O)N(C)C[C@@H]2Oc3c(NC(=O)Nc4ccc(C(F)(F)F)cc4)cccc3C(=O)N([C@H](C)CO)C[C@@H]2C)cc1 | 114* | · | -2
CS(=O)(=O)N(CC(=O)Nc1cccc(F)c1)c1cccc2ccccc12 | 26 | -1 | 0
C[C@@H]1CN([C@H](C)CO)C(=O)c2cccc(NC(=O)Nc3cccc4ccccc34)c2O[C@@H]1CN(C)Cc1ccc(Cl)c(Cl)c1 | 62 | · | -2
CS(=O)(=O)N(CC(=O)Nc1cccc(Cl)c1Cl)c1ccc(F)c(Cl)c1 | 8 | -4 | 2
CC(C)c1ccc(NC(=O)CSc2nnc(N)s2)cc1 | 12 | 4 | 1
Cc1ccc(S(=O)(=O)N(C)C[C@@H]2Oc3ccc(NC(=O)Nc4ccc(C(F)(F)F)cc4)cc3C(=O)N([C@@H](C)CO)C[C@H]2C)cc1 | 75 | 1 | 1
O=C(CC1NC(=O)NC1=O)Nc1cccc(C(F)(F)F)c1 (stereo unspecified) | 1 | 2 | 2
CC(C)NC(=O)Nc1ccc2c(c1)CC(=O)N([C@H](C)CO)C[C@H](C)[C@H](CN(C)Cc1ccc(C(F)(F)F)cc1)O2 | 32 | · | ·
COC(=O)c1ccc(NC(=O)CSc2nnc(C)s2)cc1 | 19 | 6 | 2
COc1cc2c(cc1O)C(C1CC1)N(C)CC2 (stereo unspecified) | · | -7 | ·
C[C@H]1CN([C@@H](C)CO)C(=O)c2cc(NC(=O)Nc3ccc(F)cc3)ccc2O[C@H]1CN(C)Cc1ccc(C(=O)Nc2ccccc2N)cc1 | ? | · | 0
CCCn1nnc(NC(=O)COc2ccc(C)cc2)n1 | 14 | 0 | 1
C[C@H]1CN([C@@H](C)CO)C(=O)c2cc(NS(=O)(=O)c3ccc(Cl)cc3)ccc2O[C@@H]1CN(C)Cc1ccc(-c2ccccc2)cc1 | 38 | · | ·
CCCCn1c(NCc2ccc(OC)cc2O)nc2ccccc21 | 6 | -2 | ·
COc1ccccc1NC(=O)CSc1nnc(-c2ccccc2)n1-c1cccc(C)c1 | 24 | 4 | -1
C[C@H]1CN([C@@H](C)CO)C(=O)c2cc(NS(=O)(=O)c3ccc(F)cc3)ccc2O[C@@H]1CN(C)Cc1ccc(C(F)(F)F)cc1 | -15 | 0 | -1
C[C@H]1CN([C@@H](C)CO)C(=O)c2cccc(NS(=O)(=O)c3ccc(F)cc3)c2O[C@H]1CN(C)Cc1ccc(Cl)c(Cl)c1 | 24 | · | -1
COc1ccc(-c2nc(SCc3cc(Cl)ccc3OC)n[nH]2)cc1 | 30 | -2 | ·
CC[n+]1c(C=C2C=C(C)CC(C)C2)sc2ccccc21 (stereo unspecified) | 126* | · | -1
O=C(O)c1ccc(NS(=O)(=O)c2cc3c4c(cccc4c2)C(=O)NC3=O)cc1 | 140* | · | 0
O=C(COc1ccc(Br)cc1)Nc1cccc(NC(=O)c2ccc(Cl)cc2Cl)c1 | 26 | 3 | 1
C[C@H]1CN([C@@H](C)CO)C(=O)c2cc(NC(=O)Nc3ccccc3)ccc2O[C@H]1CN(C)Cc1ccc(C(=O)Nc2ccccc2N)cc1 | ? | · | 0
SMILES | NOMO-1 viab | STK33 kin inh | PD-1 reversal
O=c1cc(CSc2ccc(Cl)cc2)c2ccc(O)cc2o1 | 25 | 5 | -1
O=C1c2ccccc2C(=O)N1C(CO)C(O)c1ccccc1 (stereo unspecified) | 25 | · | 1
C[C@]12C[C@@H](O)[C@@H]3C[C@@]1(O[C@@H]1O[C@H](CO)[C@@H](O)[C@H](O)[C@H]1O)[C@]3(COC(=O)c1ccccc1)C(=O)O2 | · | -8 | ·
O=C(CSc1ncccn1)Nc1ccc(I)cc1 | 2 | -3 | 0
Cc1cc2nnc(SCC(=O)c3cc(C)n(Cc4ccccc4)c3C)n2c2ccccc12 | 131* | · | 2
O=C(Nc1ccc(S(=O)(=O)NC23CC4CC(CC(C4)C2)C3)cc1)C1CC1 | 33 | · | 2
C[C@@H]1CN([C@H](C)CO)C(=O)Cc2cc(NC(=O)NC3CCCCC3)ccc2O[C@@H]1CN(C)Cc1ccc(Cl)c(Cl)c1 | 114* | -1 | -9
COc1ccc(-c2cc(C(F)(F)F)nc(SCC(=O)Nc3ccccc3C)n2)cc1 | · | 0 | ·
COc1cc(-c2oc3cc(O)cc(O)c3c(=O)c2O[C@@H]2O[C@H](CO[C@@H]3O[C@@H](C)[C@H](O)[C@@H](O)[C@H]3O)[C@H](O)[C@H](O)[C@H]2O)ccc1O | · | -7 | ·
CC(=O)c1ccc(NC(=O)CSc2nnc3n(C)c(=O)c4c5c(sc4n23)CCCC5)cc1 | 18 | 6 | -3
Cc1cc(C)c(C#N)c(SCC(O)CS(=O)(=O)c2ccc(C(C)(C)C)cc2)n1 (stereo unspecified) | 24 | 0 | 0
O=c1[nH]c(=O)n(C2C[C@H](O)[C@@H](CO)O2)cc1C(F)(F)F (stereo partly specified) | 108* | -1 | ·
C[C@@H]1CN([C@H](C)CO)C(=O)c2cccc(NS(=O)(=O)c3ccc(F)cc3)c2O[C@@H]1CN(C)Cc1ccc(C(=O)Nc2ccccc2N)cc1 | 127* | · | -2
C[C@H](CO)N1C[C@H](C)[C@@H](CN(C)Cc2ccc(C(F)(F)F)cc2)Oc2c(NC(=O)c3nc4ccccc4s3)cccc2C1=O | 106* | · | -3
COc1ccc(S(=O)(=O)Nc2ccc3c(c2)CC(=O)N([C@@H](C)CO)C[C@H](C)[C@@H](CN(C)Cc2ccc(Cl)c(Cl)c2)O3)cc1 | 88* | · | 4
C[C@H](CO)N1C[C@H](C)[C@H](CN(C)S(=O)(=O)c2ccccc2)Oc2ccc(NC(=O)Nc3ccc(C(F)(F)F)cc3)cc2CC1=O | 128* | 2 | -6
CC(=O)OC(C[C@@]1(C)[C@H](C)[C@H](OC(C)=O)C[C@@]23COC(=O)C2=CCC[C@@H]31)c1ccoc1 (stereo partly specified) | · | -6 | ·
C[C@@H]1CN([C@@H](C)CO)C(=O)c2cc(NS(=O)(=O)c3ccc(F)cc3)ccc2O[C@H]1CN(C)Cc1ccc(-c2ccccc2)cc1 | 107* | · | ·
C[C@@H]1CN([C@@H](C)CO)C(=O)c2cccc(NC(=O)c3nc4ccccc4s3)c2O[C@@H]1CN(C)S(=O)(=O)c1ccc(Cl)cc1 | 113* | · | -2
NCCCCCCNS(=O)(=O)c1cccc2ccccc12 | 84* | 1 | 2
Cc1onc(-c2c(Cl)cccc2Cl)c1C(=O)ON1C(=O)CCC1=O | 70 | · | -1

Assay outcomes from PubChem.
